PostGolgi yeast: phenotypic screen on post-Golgi transport, primary screen | inhibition, % at 10 µM | actives 0.9% (n = 98,000) | post-Golgi transport phenotypic cell assay | AID 739, 2007;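 further: yeast cells grown in 1536-well plates; yeast grown about 18 h at 30C before absorbance read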
Cav3 T inh: Cav3.2 calcium influx blockers – cell-based, Fluo-4 calcium fluorescence, FDSS, MLSMR library, primary screen | Voltage-dependent T-type calcium channel subunit alpha-1H (Homo sapiens), O95180 | Cav3.2-expressing cells; hits give low values | B-score at 10 µM | actives 4% (n = 100,000) | AID 449739, 2010;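 active means single-dose well whose peak fluorescence ratio is a statistical outlier from its plate by either plate-standardised score or position-corrected B-score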
PostGolgi ctrl: growth inhibition of yeast control strain, primary screen, counter-screen for post-Golgi transport modulator project; efflux-deficient yeast background strain, growth absorbance A615, 16 h; inhibition, % at 10 µM; actives 5% (n = 98,000)
Pyk2 oligo antag: antagonists of Pyk2 self-association, primary screen, Q293 cells, FERM NanoBiT luminescence, HTS; hits give low values; z-score (the deposit names both 25 µM and 10 µM); actives 0.83% (n = 99,000); Protein-tyrosine kinase 2-beta (Homo sapiens), Q14289; AID 1347419, 2020;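 active means Z-score of -3 or lower, scaled per plate to the spread of control and sample wells; inactive means z-score above -3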;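 further: negative z-score means lost luminescence so less FERM oligomerization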
* hit, by the source's call; nt = no result shown. An excerpt weighted towards active compounds, which were near 8% of everything screened. Unless noted, no stated cut-off is given here; in the data, active means inhibition above about 30%; inactive means the rest.

SMILES | PostGolgi yeast | Cav3 T inh | PostGolgi ctrl | Pyk2 oligo antag
CCCCN(C)C(=O)C1CCN(Cc2ccc(OCc3ccccc3)cc2)CC1 | nt | -3.6* | nt | 1
O=C(NCC(=O)N(c1ccccc1)C(C(=O)NCC1CCCO1)c1ccccc1)c1ccco1 (stereo not given) | -1 | -0.077 | 9 | -0.46
Clc1ccc(C(c2nnnn2C2CCCC2)N2CCSCC2)cc1 (stereo not given) | -4 | -2.5 | 13 | -0.11
COc1ccc(C2(O)CCN(CC(=O)Nc3nccs3)CC2)c(OC)c1 | 3 | -4.7* | 4 | 0.37
Cc1ccccc1Cn1nc(C)c(NC(=O)c2sc3ccccc3c2Cl)c1C | 2 | -6.8* | 33* | -1.5
Fc1ccccc1N1CC(c2ccccc2)C(c2cccs2)=N1 (stereo not given) | -6 | -1.7 | 6 | -0.82
O=c1cc(CSc2ccc(S(=O)(=O)N3CCCCC3)cn2)nc2sccn12 | 79* | 1.5 | 73* | 0
Cc1ccc(NC(=O)NC(=O)N(c2ccccc2)S(C)(=O)=O)cc1 | -1 | 0.37 | -2 | -0.39
COc1ccc(C2C3=C(CC(C)(C)CC3=O)Nc3c2c(=O)[nH]c2nc(C)nn32)cc1 (stereo not given) | -2 | 0.62 | -4 | 0.09
CCOC(=O)c1nnc(-c2ccc(C)cc2)nc1Sc1ccccc1Cl | 0 | 0.072 | 14 | -0.19
CCOC(=O)c1c(C)n(CC(O)c2ccccc2)c2ccc(O)cc12 (stereo not given) | 8 | -0.91 | 2 | -3*
N#CC1=C(N)Oc2c(ccc3ccccc23)C1c1ccsc1 (stereo not given) | -2 | nt | 49* | -0.78
O=C(c1csc2ccccc12)N1CCN(c2ccc(Cl)c(Cl)c2)CC1 | 18 | -0.15 | 36* | 2.5
CN(C)S(=O)(=O)c1ccc(NC(=O)N2CCN(c3ccccc3)CC2)cc1 | -2 | nt | 2 | -1.2
O=S(=O)(NCCOCC(F)(F)C(F)F)c1ccc2oc3ccccc3c2c1 | 4 | -4.6* | 41* | -1.6
COc1ccc(N(CC(=O)Nc2cccc(C(F)(F)F)c2)S(C)(=O)=O)cc1 | nt | -3.3* | nt | -2
CC(C(=O)N1c2ccccc2Sc2ccccc21)n1nnc(-c2cccs2)n1 (stereo not given) | 5 | -7* | 32* | -2
CCC(N)C12CC3CC(CC(O)(C3)C1)C2 (stereo not given) | nt | 0.36 | nt | 0.43
CC(C)(C)NS(=O)(=O)c1ccc(CCC(=O)N2CCCCC2)cc1 | -2 | 0.27 | -2 | -0.23
COc1ccc(-c2c3c(nc4sc5c(Cl)nc(C)nc5c24)CCC3)cc1 | 8 | 3.7* | 10 | 0.53
C=CCc1c(C)nc(SC)nc1Nc1ccc(C)cc1 | -12 | -2.6 | 32* | 0.35
COc1ccc(-n2c(COc3cccc(C)c3)nnc2SCC(=O)NCc2ccco2)cc1 | -3 | -3.1 | 10 | -0.41
CCOC(=O)c1cc2c(C)n(-c3ccc(C)cc3)c(C)c2ccc1=O | 0 | -7.4* | -3 | -0.67
N#C/C(Cn1c[n+](NC(=O)Nc2ccccc2)cn1)=N/O | -3 | -0.0032 | 10 | -0.17
COC(=O)C(C(=O)OC)C(C)C(C(=O)OC)C(=O)OC | 0 | 0.7 | 5 | -0.62
SMILES | PostGolgi yeast | Cav3 T inh | PostGolgi ctrl | Pyk2 oligo antag
COc1ccc(OC)c(NC(=O)CN(c2ccc(C(C)C)cc2)S(=O)(=O)c2c(C)noc2C)c1 | -10 | -4.5* | 6 | nt
COc1ccccc1NC(=O)N(Cc1ccco1)Cc1cc2cccc(C)c2[nH]c1=O | -3 | -2.4 | 37* | 0.2
Cc1ccc(S(=O)(=O)NCCNc2ccc([N+](=O)[O-])cc2C(F)(F)F)cc1 | -1 | -4.6 | 40* | 0.41
Cc1[nH]nc(-c2ccc(O)cc2O)c1Oc1ccccc1 | -1 | -4.5* | 21 | -2.4
CCCOC(=O)c1ccc(Oc2c(-c3ccc(OC)cc3O)n[nH]c2C)cc1 | -7 | -1.3 | 5 | -1.1
N#Cc1ccc(OCc2nnc(SCC(=O)c3ccccc3)n2-c2ccccc2)cc1 | nt | 0.23 | nt | -0.19
Cc1ccc(N=Nc2c(=O)[nH]n3c(C)cc(C)nc23)cc1 | 1 | 1.2 | 12 | -3.8*
CCOC(=O)c1c(CSC(=N)N)n(-c2ccc(C)cc2)c2cc(Br)c(OC(C)=O)cc12 | -11 | -5.6* | 3 | -1.4
CC(C)(CSc1nncn1N)NS(=O)(=O)c1ccc(Cl)cc1 | -4 | 0.38 | 8 | 0.02
COC/C=C/C1=CC2=CC(=O)C(C)(OC(=O)c3cnc4ccccc4n3)C(=O)C2=CO1 (stereo not given) | nt | -0.84 | nt | nt
CCOC(=O)c1nnc(-c2ccccc2)o1 | 0 | -4.5* | 7 | 0.61
COCCNC(=O)[C@H]1C[C@@H]1[C@H](NP(=O)(c1ccccc1)c1ccccc1)c1ccccc1 | nt | 0.4 | nt | nt

Compound activity from PubChem.
